ChEMBL document CHEMBL4513216, “Probing the Open Global Health Chemical Diversity Library for Multistage-Active Starting Points for Next-Generation Antimalarials” (ACS Infect Dis, 2020)
Among all 68,000 compounds or so, about 2,700 (4%) showed an effect of 50% or more. The entries come from a sample that favours strong results as a whole.

Test system: Plasmodium berghei
Test: Screen against P. berghei liver stage (PbLuc), transformed with Luciferase, at 2uM
Assay type: functional, HepG2
Settings: tested at 2 uM

| Compound | INHIBITION [%] |
| --- | --- |
| CNC(=O)CN1C(=O)CCC12CCCN(Cc1ccccc1F)C2 (stereo unspecified) | -12.98 |
| Cc1cc2c(cc1Cl)C=CC1(CCN(CC(=O)NC3CCCC3)CC1)O2 | 3.58 |
| COc1cc(N2CCC(c3nccn3Cc3cccnc3)CC2)ncn1 | 5.82 |
| CN(C)c1ccc(NC(=O)NCc2ccc(Cl)s2)cn1 | 17.62 |
| CN1CCCN(C(=O)c2ccnn2-c2ccc3ccccn23)CC1 | -25.2 |
| O=C(NCCCOCC1CCCO1)c1cccnc1N1CCOCC1 (stereo unspecified) | 10.49 |
| CCC(C)NC(=O)CCc1ccc(OCC(F)(F)F)c(OC)c1 (stereo unspecified) | 51.94 |
| COc1ccc(-c2cc3nc([C@H](C)NC(=O)C4CC4)nn3cn2)cc1 | 20.72 |
| C[S+]([O-])c1nncn1CC(=O)c1ccc2c(c1)CCC2 (stereo unspecified) | 61.82 |
| COC1COC2(CCN(Cc3ccc4ccccc4n3)CC2)C1 (stereo unspecified) | -0.18 |
| CC(O)CN1CCC(CNCc2cccc(C(F)(F)F)c2)CC1 (stereo unspecified) | -32.84 |
| Cc1cnc(N2C[C@@H]3[C@@H](C2)OCC(=O)N3CCN(C)C)nc1 | 30.58 |
| CS(=O)(=O)N1CCOCC2(CN(Cc3ccc(F)cc3)CCO2)C1 (stereo unspecified) | -64.46 |
| Cc1nc(N2CCOCC2)nc2c1COCC21CCN(CC2CC2)C1 (stereo unspecified) | -27.12 |
| Cc1nc(NCCC23CCCN2CCC3)cc(C2CCNCC2)n1 | 50.61 |
| Cc1ccc(CS(=O)(=O)CC(=O)NCc2ccccc2F)cc1 | 26.74 |
| CCCOc1cc(C)ccc1NC(=O)NCCNC(C)=O | -3.26 |
| C=C(C)CNc1ccc(C(=O)N(CC)Cc2nccn2C)cn1 | -13.51 |
| CC(=O)NCCNC(=O)c1cnc2c(c1)nc(-c1ccccc1Cl)n2C | -5.51 |
| COc1ccnc(N2CCN(C(=O)Cc3ccc(C)s3)CC2)n1 | -9.9 |
| COc1cc2cc(C)c(SCCN3CCCCC3)nc2cc1OC | 11.74 |
| CN1CCN(C(=O)Cc2ccc(S(=O)(=O)C(F)F)cc2)CC1 | 63.39 |

| Compound | INHIBITION [%] |
| --- | --- |
| COc1cc(F)cc(NC(=O)NCc2cccc(N(C)C)n2)c1 | 23.92 |
| CCOCC1CN(C(=O)Cc2ccsc2)Cc2ccnn2C1 (stereo unspecified) | 21.77 |
| O=S(=O)(CCc1ccccc1)Nc1cc(Cl)ccn1 | 0.51 |
| CCC(C)N(CCOC)Cc1nc2c(cnn2C)c(=O)[nH]1 (stereo unspecified) | 29.19 |
| O=C1CCC2(CCCN(C(=O)Cc3cccnc3)C2)N1 (stereo unspecified) | 29.3 |
| CCc1nc(N2CCN(c3ncccn3)CC2)c2cnn(C)c2n1 | 51.48 |
| CN1C[C@H]2CC[C@@H](C1)N(Cc1ccccc1OCCN1CCOCC1)C2 | 32.1 |
| Cc1cccc(CN2CCc3onc(Cn4cccc4)c3C2)n1 | 15.36 |
| COc1ccccc1CN(Cc1cccnc1)Cc1c[nH]c(C)n1 | 55.29 |
| O=C(CCC1CCCO1)NCc1ccc(Br)cc1F (stereo unspecified) | 1.52 |
| COc1ccc(Cc2ncc3c(n2)CN(C(=O)CO)C3)cc1 | 6.39 |
| COCC(=O)N1CCn2c(CN3CCN(C)CC3)cnc2C1 | -11.88 |
| NC(=O)CCSc1ccccc1NCc1ccc(Cl)s1 | 22.75 |
| COCCN1CCC2(COCc3c(C)nc(N(C)C)nc32)C1 (stereo unspecified) | 54.62 |
| CC(C)(O)CCc1cccc(C(=O)N2CCC[C@H]2C(N)=O)c1 | 6.26 |
| Cc1nc(CNc2nc3c(s2)c(C)nn3C)cs1 | 38.49 |
| Cn1ccc2ccnc(CC3CN(C(=O)c4cscn4)C3)c21 | 52.82 |
| Cc1nc(CN(C)C2CCN(Cc3nnc(C4CC4)o3)C2)no1 (stereo unspecified) | 49.01 |
| CC(Cn1cccn1)NCC(=O)NC1(C#N)CCCCC1 (stereo unspecified) | 51.14 |
| Cn1ccc2c(ccn2CC(=O)Nc2ccc(Br)cc2)c1=O | 0.5 |
| Cc1nc(CNCC2CCCN2c2cccnn2)no1 (stereo unspecified) | -12.31 |
| Cc1nn(C)c(C)c1C(=O)N1CCN(C(=O)CC2CCCCC2)CC1 | 43.44 |

| Compound | INHIBITION [%] |
| --- | --- |
| CC1CNC(=O)CCN1Cc1cc(O)c2cccc(F)c2n1 (stereo unspecified) | 18.31 |
| Cc1ccc2cc(C3(O)CCN(C(=O)[C@@H]4CCCCN4)CC3)ccc2n1 | 53.98 |
| O=C(Cc1ccc(F)cc1)N1CCn2cc(Cn3cccn3)nc2C1 | -6.3 |
| c1ccc2c(c1)N(CC1CCOC1)CC21CCN(c2cnccn2)CC1 (stereo unspecified) | -39.01 |
| Cc1ncoc1C(=O)N1CCc2[nH]nc(-c3ccc4c(c3)OCO4)c2C1 | -4.53 |
| COc1cc(NCCNC(=O)c2cc[nH]c2C)cc(OC)c1 | 12.43 |
| CCC[C@H]1CN(S(=O)(=O)c2ccc(-c3c(C)noc3C)s2)C[C@@H]1N | 29.53 |
| Cc1noc(C(C)N2CCN(CC(=O)N3CCCC3)CC2)n1 (stereo unspecified) | -14.01 |
| Cc1ccc(CN2CCn3cc(CN4CCN(C)CC4)nc3C2)cc1 | 18.32 |
| Cc1cnn(C2CCCN(C(=O)c3ccc(NC4CC4)nc3)C2)c1 (stereo unspecified) | 72.31 |
| O=C(CC1CC1)N1CCC2(CC1)C(=O)NCCN2Cc1ccccc1 | 52.36 |
| CCc1ccc(CN2CCC3(CCCN(C(=O)c4cnccn4)C3)C2)o1 (stereo unspecified) | -26.14 |
| Cc1nsc(N2CCN(C(=O)Nc3cccc(F)c3)CC2)n1 | 45.82 |
| Oc1cc(-c2nccs2)nc(C2CCN(Cc3cccs3)CC2)n1 | -14.73 |
| CN1CC2(CCN(S(=O)(=O)C3CC3)CC2)c2ccccc21 | 13.26 |
| O=C(c1cccnc1)N1CCC2(CCN(C(=O)N3CCCC3)CC2)C1 | -11.34 |
| CCC1CC(=O)NCc2nc3sc(C)cn3c21 (stereo unspecified) | -18.57 |
| N#CC1CCCN(c2ncnc3c2CCN(Cc2ccccc2)CC3)C1 (stereo unspecified) | 51.9 |
| Cc1nc(CCNC(Cc2ccncc2)C(F)(F)F)cs1 (stereo unspecified) | -2.89 |
| Fc1cccc(-c2nnn3c2COC(CNCc2nccs2)C3)c1 (stereo unspecified) | -19.51 |
| CN(C)C(=O)[C@H]1C[C@H]2CN(CCc3ccccc3)C[C@@H]1O2 | 28.38 |
| CN(Cc1ccccc1)C(=O)c1nc(S(C)(=O)=O)n2ccccc12 | 3.9 |
